The source of these data is PubChem BioAssay AID434931 (National Center for Advancing Translational Sciences (NCATS), 2010).

Each structure is given as a SMILES string. Results filed as inconclusive are left out. Unmarked numbers belong to inactive results. Calls of active or inactive are those of the source. Calls follow the shape of the dose curve; as a rule, active = well fitted inhibition curve with a large enough effect; inconclusive = small, poorly fitted or top-dose-only effect, or another doubt; inactive = no such curve, though single readings can be large or run the other way.

Sequence of Neuropeptide S receptor (Homo sapiens) (Q6W5P4 whole entry, looked up): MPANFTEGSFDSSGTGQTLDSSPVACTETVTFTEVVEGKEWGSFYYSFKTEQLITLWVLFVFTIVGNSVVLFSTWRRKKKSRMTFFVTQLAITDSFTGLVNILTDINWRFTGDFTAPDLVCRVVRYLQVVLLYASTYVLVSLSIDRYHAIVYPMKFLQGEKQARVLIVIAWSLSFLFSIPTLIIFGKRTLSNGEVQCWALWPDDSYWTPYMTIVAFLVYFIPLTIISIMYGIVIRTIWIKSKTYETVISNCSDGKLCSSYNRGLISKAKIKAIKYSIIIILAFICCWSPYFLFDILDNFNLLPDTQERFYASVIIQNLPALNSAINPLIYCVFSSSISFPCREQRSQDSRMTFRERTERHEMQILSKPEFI

This assay has as its target Neuropeptide S receptor (Homo sapiens) (UniProt Q6W5P4). Kind of assay: Confirmation Concentration-Response Assay for Antagonists of the Neuropeptide S Receptor: Robust Characterization of Calcium Signal Transduction. As to conditions: CHO-NPSR cells, NPS-induced calcium fluorescence (FDSS); series mostly up to 31.6 µM; activity, negative = inhibition: at the top concentration. An excerpt:
NIH Chemical Genomics Center [NCGC] NIH Molecular Libraries Probe Production centers Network [MLPCN] MLPCN Grant: X01-DA026210-01 Assay Submitter (PI): Heilig, Markus Alexander NCGC Assay Overview: Neuropeptide S receptor (NPSR), previously known as GPR154, is a recently de-orphanized G protein coupled receptor. Its endogenous ligand is the 20 amino acids peptide Neuropeptide S (NPS). […] NPS and its receptor are found in various tissues. Specifically they are highly expressed in brain areas that have been implicated in modulation of arousal, stress and anxiety. Central administration of NPS in mice produces an unusual profile of activity by inducing wakefulness and arousal, while at the same time suppressing anxiety. Therefore, NPSR may represent a novel drug target for the treatment of sleep and anxiety disorders. To identify NPSR antagonists, we developed a cell-based assay with transfected NPS receptor. NPS can stimulate the production of cAMP as well as release intracellular calcium in Chinese hamster ovary cells stably expressing NPS receptor. This change in intracellular calcium can be detected using a calcium indicator dye on a calcium imaging plate reader system (FDSS). This particular assay uses a high density of sampling across concentration-response space to establish more confidence estimates of potency.
NCGC Assay Protocol Summary: A Chinese hamster ovary (CHO) cell line stably expressing the NPS receptor (CHO-NPSR) was obtained from Dr. Heilig lab at NIAAA and maintained in F-12 Kaighn's media (Invitrogen, Carlsbad, CA, 21127) supplemented with 10 % FBS, 100 units/ml penicillin, 100 ug/ml streptomycin and 250 ug/ml geneticin at 37C, 5% CO2 in a humidified atmosphere. Before the assay, aliquots of cells were frozen and stored at -135C. The assay was performed on a FDSS-7000 kinetic plate reader in 1536-well format. For both agonist (1-220s) and antagonist (221-400s) phases, the maximums of kinetic fluorescence responses were converted separately into text files using the instrument's software data export utility. Data for agonist response were normalized to the controls for basal activity (DMSO only) and 100% activation (NPS). […] AC50 values were determined from concentration-response data modeled with the standard Hill equation. NPS 1536-well FDSS assay protocol: (1) Frozen CHO-NPSR cells were thaw, washed once with fresh media and resuspended in F-12 Kaighn's media supplemented with 10 % FBS, 100 units/ml penicillin and 100 ug/ml streptomycin. Cells were plated at 3 ul/well (1200 cells) to black, clear-bottom, tissue-culture treated 1536-well plates, and then cultured at 37C, 5 % CO2 for 16 to 30 hours. (2) Add 3 ul of calcium dye (from High Performance PBX Calcium Assay Kit, BD Biosciences). The calcium dye was prepared according to the manufactory's instruction. (3) Incubation at 37C, 5 % CO2 for 60 to 120 min. (4) Load plates to FDSS-7000. The following steps were performed on FDSS-7000. (5) Record fluorescent background (Ex 480 nm, Em 520-560 nm) for 10 s. (6) Add 23 nl/well of compound in DMSO solution. The final titration for each compound was between 0.6 nM and 46 uM. Record agonist response for 210 s. (7) Add 2 ul of stimulation reagent (1X HBSS buffer, 0.1% BSA, 60 nM NPS). Record antagonist response for 140 s. Keywords: MLSMR, MLPCN, NIH Roadmap, qHTS, NCGC, NPS, Neuropeptide S Antagonists
In the case of `COc1cccc(C2c3c(ncn(-c4ccccc4C)c3=N)Oc3ccc4ccccc4c32)c1` (stereo not given), the Potency is 5520 nM (active).

For the compound `N#CC1=C(NC=NCc2ccccc2)Oc2ccc3ccccc3c2C1c1ccccc1` (stereo not given), the Potency was 779 nM (active).

With `CCC(C)(CCN1CCOCC1)N(Cc1cc2ccccc2n(C)c1=O)C(=O)C1CCCCC1` (stereo not given), the Potency was 1.35 nM (active).

As to `N=c1c2c(ccn1-c1ccccc1)Oc1ccc3ccccc3c1C2c1ccccc1` (stereo not given), the Potency is 220 nM (active).

Consider `COc1ccc(C2c3c(ncn(CCCc4ccccc4)c3=N)Oc3ccc4ccccc4c32)cc1OC` (stereo not given), for which the Potency is 3910 nM (active).

Regarding `COc1ccc(C2c3ccc(OCc4ccccc4)cc3Oc3ncn(CCN4CCOCC4)c(=N)c32)cc1OC` (stereo not given), the Potency is 11000 nM (active).

As for `CCOc1ccc(C2c3c(ncn(-c4ccccc4)c3=N)Oc3ccc4ccccc4c32)cc1OCC` (stereo not given), the Potency is 2460 nM (active).

Regarding `COc1cccc(C2c3c(ncn(-c4ccccc4Br)c3=N)Oc3ccc4ccccc4c32)c1` (stereo not given), the Potency was 2760 nM (active).

As for `N=c1c2c(ccn1CCCc1ccccc1)Oc1ccc3ccccc3c1C2c1ccccc1` (stereo not given), the Potency is 3480 nM (active).

Take `COc1cccc(C2c3c(ncn(Cc4cccs4)c3=N)Oc3ccc4ccccc4c32)c1` (stereo not given): the Potency was 3100 nM (active).

For the compound `CCOC(=O)c1ccc(-n2cnc3c(c2=N)C(c2cccc(OC)c2)c2c(ccc4ccccc24)O3)cc1` (stereo not given), the Potency is 2460 nM (active).

Consider `COc1cccc(C2c3c(ncn(-c4cccc(F)c4)c3=N)Oc3ccc4ccccc4c32)c1` (stereo not given), for which the Potency is 69.5 nM (active).

`CCOC(=O)CCC(=O)Nc1ncnc2c1C(c1ccccc1)c1c(ccc3ccccc13)O2` (stereo not given): the Potency is 1240 nM (active).

As to `COc1cccc(C2c3c(ncn(-c4cccc(OC)c4)c3=N)Oc3ccc4ccccc4c32)c1` (stereo not given), the Potency was 391 nM (active).

Regarding `CC(C)(C)OC(=O)Nc1ncnc2c1C(c1ccccc1)c1c(ccc3ccccc13)O2` (stereo not given), the “activity, negative = inhibition” value is 38.2%.

Turning to `COc1cccc(C2c3c(ncn(-c4cccnc4)c3=N)Oc3ccc4ccccc4c32)c1` (stereo not given), the Potency is 1740 nM (active).

In the case of `COc1cccc(C2c3c(ncn(-c4cccc(C)c4)c3=N)Oc3ccc4ccccc4c32)c1` (stereo not given), the Potency was 3910 nM (active).

Take `COc1cccc(C2c3c(ncn(-c4ccccc4SC)c3=N)Oc3ccc4ccccc4c32)c1` (stereo not given): the Potency was 24.6 nM (active).

On to `COc1cccc(C2c3c(ncn(-c4ccc(-c5ccccc5)cc4)c3=N)Oc3ccc4ccccc4c32)c1` (stereo not given), for which the “activity, negative = inhibition” value was -2.66%.

`COc1cccc(C2c3c(ncn(-c4cccc(C#N)c4)c3=N)Oc3ccc4ccccc4c32)c1` (stereo not given): the Potency was 2760 nM (active).

With `COc1cccc(C2c3c(ncn(-c4ccccc4)c3=N)Oc3ccc4ccccc4c32)c1OC` (stereo not given), the Potency is 981 nM (active).

Take `COc1cccc(C2c3c(ncn(-c4cccc(Cl)c4)c3=N)Oc3ccc4ccccc4c32)c1` (stereo not given): the Potency is 4380 nM (active).

For `COc1ccc(C2c3ccccc3Oc3ncn(CCN4CCOCC4)c(=N)c32)cc1OC` (stereo not given), the Potency is 619 nM (active).

Take `COc1cccc(C2c3c(ncn(-c4ccc(C(C)(C)C)cc4)c3=N)Oc3ccc4ccccc4c32)c1` (stereo not given): the Potency is 1240 nM (active).

With `CCOC(=O)CC(=O)Nc1ncnc2c1C(c1ccccc1)c1c(ccc3ccccc13)O2` (stereo not given), the Potency is 552 nM (active).

As to `Fc1ccc(-c2c(P(=S)(c3ccccc3)c3ccccc3)n3ccccc3[n+]2C/C=C/c2ccccc2)cc1`, the Potency was 20.1 nM (active).

For the compound `COc1ccc(C2C3=C(N=CN(CCN4CCOCC4)C3N)Oc3ccccc32)cc1OC` (stereo not given), the “activity, negative = inhibition” value is 4.73%.

For `COc1cccc(C2c3c(ncn(-c4ccccc4C(C)(C)C)c3=N)Oc3ccc4ccccc4c32)c1` (stereo not given), the Potency is 1740 nM (active).

Consider `COc1cccc(C2c3c(ncn(-c4ccc(NC(C)=O)cc4)c3=N)Oc3ccc4ccccc4c32)c1` (stereo not given), for which the Potency is 4380 nM (active).

In the case of `COc1cccc(C2c3c(ncn(-c4ccccc4-c4ccccc4)c3=N)Oc3ccc4ccccc4c32)c1` (stereo not given), the Potency is 8740 nM (active).

As for `COc1ccc(C2c3c(ncn(Cc4ccccc4)c3=N)Oc3ccc4ccccc4c32)cc1OC` (stereo not given), the Potency is 619 nM (active).

Regarding `S=P(c1ccccc1)(c1ccccc1)c1c[n+](C/C=C/c2ccccc2)c2ccccn12`, the Potency is 31.8 nM (active).

As to `COc1ccc(C2c3c(ncn(CCN4CCOCC4)c3=N)Oc3ccc4ccccc4c32)cc1OC` (stereo not given), the Potency is 438 nM (active).

For the compound `COc1cccc(C2c3c(ncn(-c4ccccc4C#N)c3=N)Oc3ccc4ccccc4c32)c1` (stereo not given), the Potency was 3100 nM (active).

As for `N=c1c2c(ncn1-c1ccccc1)Oc1ccc3ccccc3c1C2c1ccc2c(c1)OCO2` (stereo not given), the Potency is 619 nM (active).

For `Nc1ncnc2c1C(c1ccccc1)c1c(ccc3ccccc13)O2` (stereo not given), the Potency was 139 nM (active).

Consider `COc1ccc(C2c3c(nc(Cc4ccccc4)[nH]c3=O)Oc3ccc4ccccc4c32)cc1OC` (stereo not given), for which the “activity, negative = inhibition” value was 11%.

As for `COc1cccc(C2c3c(ncn(CCCN4CCOCC4)c3=N)Oc3ccc4ccccc4c32)c1` (stereo not given), the Potency was 1390 nM (active).

As to `COc1ccc(C2c3ccc4ccccc4c3Oc3ncn(CCN4CCOCC4)c(=N)c32)cc1OC` (stereo not given), the Potency is 3480 nM (active).

Turning to `COc1cccc(C2c3c(ncn(-c4ccc(C#N)cc4)c3=N)Oc3ccc4ccccc4c32)c1` (stereo not given), the Potency is 1390 nM (active).
